High-throughput results: PubChem, National Center for Advancing Translational Sciences (NCATS)
Rows were chosen to be rich in hits. Some 0.74% of all compounds tested hit in one or more screens of this group.
BLM helicase inh: Bloom syndrome helicase (human) inhibition; P54132; recombinant BLM DNA unwinding, fluorescence dequenching; Potency, µM (titrated, usually from 56.1 µM), inactives show at the top dose activity change, negative = inhibition, usual class: inhibitors; 350,000 tested, 0.2% active;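 further: plate controls were vehicle for no effect and no enzyme for full effect; nearly all actives have a fitted effect of over 35% in size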
Target sequence (P54132 whole entry, looked up): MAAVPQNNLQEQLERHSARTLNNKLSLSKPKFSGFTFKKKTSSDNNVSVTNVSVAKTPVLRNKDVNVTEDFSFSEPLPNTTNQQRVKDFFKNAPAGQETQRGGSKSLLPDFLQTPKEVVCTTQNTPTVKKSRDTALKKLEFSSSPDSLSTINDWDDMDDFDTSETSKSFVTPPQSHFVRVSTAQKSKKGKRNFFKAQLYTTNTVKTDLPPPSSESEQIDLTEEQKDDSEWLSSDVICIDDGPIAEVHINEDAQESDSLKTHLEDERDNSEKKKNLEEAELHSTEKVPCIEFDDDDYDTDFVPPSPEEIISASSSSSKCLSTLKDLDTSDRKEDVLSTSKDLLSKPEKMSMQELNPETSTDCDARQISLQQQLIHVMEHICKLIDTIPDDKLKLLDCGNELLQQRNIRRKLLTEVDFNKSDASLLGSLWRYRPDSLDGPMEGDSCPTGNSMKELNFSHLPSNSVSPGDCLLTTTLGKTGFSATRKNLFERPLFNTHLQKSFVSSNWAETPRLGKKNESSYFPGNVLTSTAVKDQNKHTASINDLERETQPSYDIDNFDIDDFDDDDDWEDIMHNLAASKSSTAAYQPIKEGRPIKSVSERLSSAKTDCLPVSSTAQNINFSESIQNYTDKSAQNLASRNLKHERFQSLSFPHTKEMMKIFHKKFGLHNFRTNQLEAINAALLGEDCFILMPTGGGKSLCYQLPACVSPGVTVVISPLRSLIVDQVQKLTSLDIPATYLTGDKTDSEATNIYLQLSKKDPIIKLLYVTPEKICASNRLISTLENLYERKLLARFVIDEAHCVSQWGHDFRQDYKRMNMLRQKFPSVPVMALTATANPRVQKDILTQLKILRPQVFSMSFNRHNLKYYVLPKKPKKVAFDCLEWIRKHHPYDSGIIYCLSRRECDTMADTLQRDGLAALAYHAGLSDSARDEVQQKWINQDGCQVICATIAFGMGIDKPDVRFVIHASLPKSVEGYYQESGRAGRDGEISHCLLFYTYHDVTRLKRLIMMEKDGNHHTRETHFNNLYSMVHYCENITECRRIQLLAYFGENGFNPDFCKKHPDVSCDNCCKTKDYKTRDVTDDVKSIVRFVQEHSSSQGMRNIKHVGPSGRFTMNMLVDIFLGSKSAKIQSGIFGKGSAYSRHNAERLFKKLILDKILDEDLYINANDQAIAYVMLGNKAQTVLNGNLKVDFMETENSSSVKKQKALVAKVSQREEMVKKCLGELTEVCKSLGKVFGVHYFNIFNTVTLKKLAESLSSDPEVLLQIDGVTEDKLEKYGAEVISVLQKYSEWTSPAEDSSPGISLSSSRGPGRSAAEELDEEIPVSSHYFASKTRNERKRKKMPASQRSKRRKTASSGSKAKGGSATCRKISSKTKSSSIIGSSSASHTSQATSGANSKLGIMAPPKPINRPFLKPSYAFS
APEX1 inh: inhibitors of human APE1 endonuclease. Potency, µM (highest dose often 65.8 µM), without a hit: at the top dose activity change, negative = inhibition, most hits filed as inhibitors. 350,000 tested, 0.35% active. recombinant APE1, TAMRA/BHQ-2 abasic DNA cleavage fluorescence;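 further: plate controls were vehicle for no effect and reference inhibitor for full effect; nearly all actives have a fitted effect of over 55% in size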
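APE1 at 0.75 nM final was preincubated with compound 15 min at room temperature, then 50 nM double-stranded THF abasic-site substrate (5'-TAMRA/3'-BHQ-2) was added. Fluorescence (ex 525/em 598 nm) was read kinetically; third-minus-first read gave activity.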
RECQ1 helicase: RECQ1 (human) helicase inhibition | P46063 | RECQ1 DNA unwinding, red fluorescence kinetic read | Potency, µM (doses to about 57.3 µM), for inactives: top-dose activity, negative = inhibition, hits mostly inhibitors | 240,000 tested, 0.54% active;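 further: plate controls were vehicle for no effect and no enzyme for full effect; nearly all actives have a fitted effect of over 30% in size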
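50 nM RECQ1T1 preincubated 15 min with compound in Tris pH 8.0 buffer with MgCl2, DTT, Tween-20 and 2.5 ug/ml poly(dI-dC); started with 200 nM TAMRA/BHQ-2 forked duplex and 2 mM ATP. Unwinding read as fluorescence (525/598 nm), two reads 2 h apart.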
FEN1 inhibitor: inhibitors of human flap endonuclease 1; 390,000 tested, 0.35% active; Recombinant FEN1 flap cleavage, fluorescence, 15 min; Potency, µM (top dose mostly 114 µM), for inactives: at the top dose activity change, negative = inhibition, hits mostly inhibitors; AID 588795; further: nearly all actives have a fitted effect of over 65% in size
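With each library titrated from low to high concentration, compounds met 10 nM FEN1 for 15 min at room temperature before 50 nM substrate was added; readings at 0 and 15 min fed four-parameter Hill curve fits.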
PGK inhibitor: inhibitors of T. brucei phosphoglycerate kinase | Potency, µM (top dose mostly 57.5 µM), without a hit: at the highest dose activity change, negative = inhibition, usual class: inhibitors | 380,000 tested, 0.043% active | PGK/GAPDH coupled, Kinase-Glo luminescence, 60 min; further: nearly all actives have a fitted effect of over 60% in size
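Luminescent ATP detection (Kinase-Glo Plus) follows a 60-minute room-temperature incubation, with wells lacking PGK as controls. Buffer: 100 mM TEA (pH 7.6), 5 mM MgCl2, 0.01% Tween-20. Coupling enzyme GAPDH (100 nM final) supplies unstable 1,3-BPG in-well.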
Numbers without * were called inactive; i = inactive; ? = inconclusive; / = not tested or not shown; ! = not active in a repeat; [ ] = another dose, or the depositor's remark. The call rests on the fitted dose curve; in most records, active means well fitted curve in the direction sought with a large enough effect; inconclusive means small, poorly fitted or top-dose-only effect, or another doubt; inactive means no such curve, though single readings can be large; an effect the other way counts as inactive or inconclusive. Unless noted, on the % scale 0 is the no-effect control and ±100 the full control effect; potency means the concentration at half of the fitted maximal effect.

SMILES	BLM helicase inh	APEX1 inh	RECQ1 helicase	FEN1 inhibitor	PGK inhibitor
COc1ccc2[nH]c3c(=O)n(Cc4ccc(C(=O)NCC5CCCO5)cc4)c(=S)[nH]c3c2c1 (stereo not given)	-19.9%	-2.0%	20µM*	-31.1%	-11.9%
CC(=O)Nc1c(S(=O)(=O)c2ccccc2)c2nc3ccccc3nc2n1Cc1ccccc1	-2.9%	-9.0%	-4.3%	0.3%	-0.6%
Cc1ccc(O)c(NC(=O)c2noc3c2CCCC3)c1	-4.4%	/	/	-6.7%	i
COc1ccc(CN(CCC(c2ccc(F)cc2)C2CCOC(C)(C)C2)C(=O)c2ccco2)cc1 (stereo not given)	-6.6%	10.5%	25.1µM*	-9.0%	-19.7%
CC1=NOC(=O)/C1=C/c1ccc(O)cc1	-1.8%	-2.6%	i	8.1%	-5.4%
CCOC(=O)c1cnc2ccc(C)cc2c1OCc1cc(F)cc(F)c1	2.8%	0.6%	9.9%	4.6%	7.7%
O=S(=O)(O)c1cc(O)c2c(O)c(N=Nc3cc(Cl)ccc3O)c(S(=O)(=O)O)cc2c1	70.2%	11.9µM*	/	?	?
c1coc(-c2nc3cc4ccccc4cc3nc2-c2ccco2)c1	/	/	/	5.62µM*	/
O=[N+]([O-])c1ccccc1OCCOc1ccccc1[N+](=O)[O-]	0.4%	3.4%	39.8µM*	-9.0%	-6.8%
CN1C(=O)/C(=C/c2ccc(-c3ccccc3[N+](=O)[O-])o2)SC1=Nc1ccc(Cl)c(C(=O)O)c1	-4.3%	10.1%	-5.1%	44.7µM*	-16.0%
CN(C)c1ccc(/C=C/c2ccc3ccccc3[n+]2C)cc1	?	-1.7%	?	39.8µM*	-29.1%
COc1ccc(C2=CC3=C(Br)C(=O)C(C)(OC(=O)c4ccco4)C(=O)C3=CO2)cc1 (stereo not given)	1.8%	15.6%	-23.5%	39.8µM*	?
CCOCCn1c(CN2CCN(c3cccc(Cl)c3)CC2)nc2c1c(=O)n(C)c(=O)n2C	-1.1%	-8.6%	-8.3%	0.8%	-13.3%
COC(=O)c1scc(-c2ccc(C)cc2)c1S(=O)(=O)N1CCN(c2ccccc2F)CC1	-9.9%	/	/	-1.5%	13.1%
COc1ccccc1NS(=O)(=O)c1cc(NC(=O)CNC(=O)c2ccc(C)s2)ccc1Cl	-9.4%	?	-4.6%	44.7µM*	-2.4%
CC(C)NC(=O)/C(C#N)=C/c1ccc2c(c1)OCCO2	4.4%	3.4%	-4.5%	-3.0%	-2.3%
COC(=O)c1c(NC(=O)C(=O)NCCCN2CCOCC2)sc2c1CCCC2	-6.8%	39.0%	/	-16.5%	8.4%
C#CCOCCOCCOCCNc1nc(N2CCN(C(=O)CCCCCCCCCCNC(=O)[C@@H](CCSC)n3cc(CCO)nn3)CC2)nc(N2CCN(C(=O)CCCCCCCCCCNC(=O)[C@H]([C@@H](C)CC)n3cc(CCCCCN)nn3)CC2)n1	/	?	/	79.4µM*	8.2%
CCC(=O)N(C)/C=C1\Sc2ccccc2C1=O	-0.2%	-0.7%	-4.1%	-5.2%	i
COc1ccccc1CNC(=O)C1CCN(S(=O)(=O)c2c(C)noc2/C=C/c2cccs2)CC1	-4.0%	/	/	89.1µM*	-8.0%
CCOC(=O)c1[nH]cnc1C(=O)Nc1cccc(N)n1	-0.4%	-2.7%	10.3%	1.0%	2.7%
Cc1nnc(Sc2cc(NCCO)c([N+](=O)[O-])c3nonc23)s1	-6.9%	?	i	39.8µM*	2.1%
COC(=O)c1cc2cc(OC)ccc2n1C	/	31.3%	/	14.4%	-6.6%
COc1ccc(C(=O)NC(=S)Nc2ccc(N3CCCC3)cc2)cc1	-1.7%	-0.9%	-9.4%	-8.1%	-8.2%
CCN(CC)CCCCn1c(-c2ccccc2)nc2c(NC3CCCCC3)nc(C)nc21	-10.3%	4.0%	i	/	/
SMILES	BLM helicase inh	APEX1 inh	RECQ1 helicase	FEN1 inhibitor	PGK inhibitor
Cc1ccc2nc(-c3ccc(N=Nc4cc(S(=O)(=O)O)c5ccccc5c4O)cc3)sc2c1S(=O)(=O)O	/	/	/	7.08µM*	/
Cc1sc(NC(=O)CSc2n[nH]c(N)n2)c(C#N)c1C	/	/	/	16.4%	-0.6%
COC(=O)/C(C#N)=C/c1ccc(-c2ccc(S(N)(=O)=O)cc2)o1	1.1%	-4.4%	3.16µM*	-3.9%	i
Cc1cc2oc(=O)cc(-c3ccccc3)c2c(C)c1-c1sccc1C=O	-7.5%[75.6 µM]	-2.9%	-4.1%[81.1 µM]	/	/
CCCCNC(=O)c1onc(CSc2cc(C)ccc2C)c1C(=O)O	2.4%	-10.8%	i	1.4%	-7.2%
CCOc1[nH]c(/N=C/c2ccc(OC)cc2)c(C#N)c1C#N	/	/	/	79.4µM*	/
CC[n+]1c(/C=C2\Sc3ccccc3N2C)ccc2cccc(C)c21	62.6%	-1.3%	?	12.6µM*	-4.6%
Cn1c(SCC(=O)NCC2CCCO2)nc2scc(-c3ccccc3)c2c1=O (stereo not given)	/	24.4%	/	-4.3%	-1.1%
COC(=O)c1c(-c2ccc(OC)cc2)sc2ccc(OC)cc12	/	1.2%	/	-11.8%	-0.6%
O=c1c2ccccc2sn1-c1cc(S(=O)(=O)N2CCOCC2)ccc1N1CCOCC1	2.8%	-4.5%	-13.7%	31.6µM*!	5.0%
COc1cc(OC)cc(C(=O)NNC(=S)NC2CC2)c1	-2.1%	-11.0%	-4.6%	6.3%	-2.2%
CCN=C1S/C(=C\c2cc(OCC)c(O)cc2Br)C(=O)N1CC	6.0%	0.7%	-4.5%	-17.0%	-3.4%
COc1ccc(CNC(=O)CN2C(=O)COc3ccc(S(=O)(=O)N4CCCC4)cc32)cc1	0.8%	29.3%	/	-0.9%	-9.6%
CSCC[C@H](NC(=O)[C@H](CC(C)C)NC(=O)CNC(=O)[C@@H]1CCCN1C(=O)[C@H](Cc1ccccc1)NC(=O)[C@H](Cc1ccccc1)NC(=O)[C@H](CC(=O)O)NC(=O)[C@H](Cc1cnc[nH]1)NC(=O)[C@H](CCSC)NC(=O)[C@@H](N)CC(=O)O)C(N)=O	-4.3%	?	11.2µM*	/	/
CC1(C)Cc2c(c(-c3ccco3)[nH]c(=O)c2C#N)CS1	-1.7%	-8.7%	31.6µM*	1.2%	i
O=C(O)CC(C(=O)NC1CCCCC1)C1CCCO1 (stereo not given)	1.5%	-1.6%	-1.2%	-1.8%	-6.0%
CN(C(=O)c1ccccc1Cl)c1ccccc1C(=O)NCc1ccccc1	-4.5%	48.9%	/	-0.9%	-4.7%
CCc1ccc(NC(=O)C2CCC(CNS(=O)(=O)c3cccs3)CC2)cc1 (stereo not given)	-1.7%	/	/	12.3%	6.7%
COc1cc2[nH]c(=S)nc(NC3CCCCCC3)c2cc1OC	-3.2%	-3.0%	-4.7%	44.7µM*	i
O=C(O)C[C@H]1c2ccccc2S(=O)(=O)N1C1CCCCC1	/	/	/	20.3%	7.5%
O=[N+]([O-])c1c(Nc2cccc(O)c2)cc(Cl)c2nonc12	-11.4%	16.0%	/	50.1µM*	-10.0%
CCC[n+]1c(/C=C/c2c(OC)cc(OC)cc2OC)ccc2ccccc21	/	/	/	28.2µM*	/
CCCS(=O)(=O)N1CCCC(C(=O)NCCc2cccc(C)c2)C1 (stereo not given)	-0.4%	25.0%	/	0.3%	i
CN1C(C(=O)NCC2CC2)CC2Cn3c(nc4cc5ccccc5cc43)C21 (stereo not given)	-4.2%	3.98µM*	10.7%	-4.1%	-11.9%
